# NADH enzymes = inhibitors of PK/LDH coupling enzymes, profiling panel, artefact control, biochemical, MLSMR library; IC50, µM (highest dose often 10 µM), without a hit: top-dose inhibition; coupled PK/LDH NADH assays, four targets; actives 0.02% (n = 65,000);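 active means single-dose screening hits from any of four coupled enzyme assays that gave an IC50 when retested across doses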;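 further: the DPM-DC format reads NADH fluorescence rather than 340 nm absorbance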
# Cdc25B inh = inhibitors of Cdc25B phosphatase catalytic domain, primary screen, biochemical, OMFP fluorescence | M-phase inducer phosphatase 2 (Homo sapiens), P30305 | recombinant Cdc25B, OMFP fluorescence Ex485/Em525 | inhibition, %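 (compounds tested at 10 µM final in the well)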 | actives 0.1% (n = 65,000) | AID 368, 2006; in the data active means inhibition above about 50%
# Target sequence (P30305 whole entry, looked up, the tested form may be a part): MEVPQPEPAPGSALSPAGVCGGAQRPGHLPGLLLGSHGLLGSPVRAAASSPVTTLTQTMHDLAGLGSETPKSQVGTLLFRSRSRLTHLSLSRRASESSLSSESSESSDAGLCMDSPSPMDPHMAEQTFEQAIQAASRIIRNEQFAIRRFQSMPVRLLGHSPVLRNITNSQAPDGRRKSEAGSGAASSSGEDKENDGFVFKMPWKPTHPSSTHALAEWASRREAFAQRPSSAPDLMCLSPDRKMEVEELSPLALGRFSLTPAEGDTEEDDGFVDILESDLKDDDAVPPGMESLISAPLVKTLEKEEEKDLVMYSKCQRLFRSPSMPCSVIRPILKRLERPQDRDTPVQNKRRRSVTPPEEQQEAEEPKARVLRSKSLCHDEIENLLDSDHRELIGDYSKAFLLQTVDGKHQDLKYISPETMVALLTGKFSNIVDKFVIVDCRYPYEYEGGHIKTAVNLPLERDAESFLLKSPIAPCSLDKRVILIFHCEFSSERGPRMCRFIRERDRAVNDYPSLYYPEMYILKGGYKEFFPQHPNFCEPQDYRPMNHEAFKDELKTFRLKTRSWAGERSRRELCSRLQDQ
# Hsp90 block = tumor Hsp90 inhibitors, primary screen, cell lysate, fluorescence polarization, NCI-N417 lysate. Heat shock protein HSP 90-alpha (Homo sapiens), P07900. Cy3B-geldanamycin FP displacement. inhibition, % at 30 µM. actives 0.35% (n = 64,000). AID 429, 2006;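 active means inhibition above 50%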;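 further: 0% = tracer plus lysate wells and 100% = tracer alone without lysate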
# A340 absorber = compound light absorbance at 340 nm, profiling panel, artefact control, biochemical, MLSMR library, data from PS, PMK, MK assays; compound absorbance at 340 nm, fold over control; fold change at 10 µM; 65,000 tested, under 10 active;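 active means at 10 µM dose, initial 340 nm absorbance at least 2 fold that of control wells; inactive means change under 2 fold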;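 further: initial absorbance extrapolated from kinetic A340 decline of NADH oxidation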
# Autofluor 339 = intrinsic fluorescence of library compounds, ex339/em460 – biochemical, MLSMR library, data from DPM-DC assay, artefact control, profiling panel. fluorescence fold increase at 10 µM. compound autofluorescence, ex339/em460 nm, NADH buffer; active compounds read high; 1 = no-compound wells, NADH background. actives 5.5% (n = 65,000). AID 709, 2007;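 active means at 10 µM, mean starting fluorescence two-fold or more over control wells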;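 further: signal is the first read of a kinetic run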
# MKP-1 inh = MKP-1 phosphatase inhibitors, primary screen, biochemical, in vitro; recombinant MKP-1, OMFP hydrolysis fluorescence; inhibition, %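 (compounds tested at a single concentration somewhere between 10 and 100 µM)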; actives 0.15% (n = 65,000); AID 374, 2006;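 active means inhibition above about 50%, limit read from the data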;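 further: 0% = DMSO max control wells and 100% = wells with enzyme stopped by NaOH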
# Numbers without * were called inactive; ? = inconclusive; · = no result given. This is a sample that favours compounds with a hit; in the whole collection about 5.7% have one here.
SMILES,NADH enzymes,Cdc25B inh,Hsp90 block,A340 absorber,Autofluor 339,MKP-1 inh
CC(C)(C)C1CCc2[nH]c3ccccc3c(=O)c2C1 (configuration not stated),0.0%,-5.9,-1.6,1.09,1.16,0.9
COc1ccc(CNc2nc3nc(-c4ccccc4)cc(=O)n3[nH]2)cc1OC,5.0%,-3.3,3.7,1.07,1.38,11.1
CCOC(=O)C1=C(C)NC(=O)NC1c1c(C)nn(-c2ccccc2)c1Cl (configuration not stated),4.16µM*,6.4,-4.1,1.02,1.11,28.9
CCN(CC)S(=O)(=O)c1ccc2oc(SCC3CN=C(c4ccc(OC)cc4)S3)nc2c1 (configuration not stated),4.0%,-18.5,-1.8,1.03,1.29,3.1
CCCCn1c(NC(=O)c2ccc(F)cc2)c(C#N)c2nc3ccccc3nc21,11.0%,79.4*,40.6,1.04,5.01*,?
CCC(=O)N(Cc1cc2cc(OC)ccc2[nH]c1=O)c1cc(C)ccc1C,20.0%,5.5,-1.3,1.02,2.37*,-1.0
Cn1c(=O)c2nc(-c3ccc(Cl)cc3Cl)oc2c2ccccc21,4.0%,-56.3,1.0,1.1,2.04*,3.0
COC(=O)c1cc2c(ccn2-c2ccc(F)cc2)n1CC(=O)N1CCN(C(=O)c2ccco2)CC1,5.0%,-10.5,-1.9,1.05,3.51*,36.6
CCOC(=O)N1CCC(NC(=O)Cn2c3c(c(-c4ccccc4Cl)cc2=O)CCC3)CC1,4.0%,-8.1,-3.0,1.01,2.16*,-6.9
CCCc1cc(-c2[nH]ncc2-c2ccc3c(c2)OCCCO3)c(O)cc1O,4.0%,2.1,77.8*,1.03,1.14,38.1
Cc1cc(=O)oc2c(CN3CCN(C)CC3)c(O)c(Cl)cc12,5.0%,4.7,-1.1,1.03,2.49*,-8.9
Cc1cc(CCN2CCC(=O)NC2=O)ccc1OC(C)C,9.0%,-11.6,3.4,0.96,1.09,-33.2
CC(C)(C)NCC(O)COc1cccc2c1C[C@H](O)[C@H](O)C2 (some centres not stated),2.0%,100.2*,-0.4,0.98,1.03,-15.6
CC1(c2ccncc2)Nc2ccccc2-c2nc3ccccc3n21 (configuration not stated),6.0%,4.9,-6.9,1.01,1.66,1.3
Cc1ccc2c(c1)[C@H]1OCC[C@H]1[C@@H](c1ccncc1)N2,2.0%,3.8,0.6,1.03,1.07,3.9
Cc1ccc2[nH]c3c(=O)n(CCN4CCNCC4)cnc3c2c1,12.0%,-8.3,-4.0,1.02,3.09*,-12.5
Oc1ccc(-c2nc(-c3ccc(O)c(O)c3)cs2)cc1,5.0%,8.0,99.4*,1.07,1.27,7.3
CCN1CCCC1CNc1ncnc2c1[nH]c1ccc(Cl)cc12 (configuration not stated),10.0%,1.3,-3.3,1.06,1.83,-15.2
Brc1ccc(-c2cnc(-c3cccs3)o2)cc1,5.0%,-15.4,-0.9,1.09,4.96*,19.0
COc1nc2cc(C)ccc2cc1-c1noc(-c2cccnc2)n1,6.0%,0.0,-13.1,1,1.32,0.8
CC(=O)Oc1cc2oc(=O)c3c(c2cc1Cl)CCC3,14.0%,-16.0,-2.5,1.01,4.92*,1.9
CC1(C)Cc2c(sc3nc(SCC#N)n(C4CCCCC4)c(=O)c23)CO1,3.0%,-19.4,-2.4,1.04,1.04,-18.8
CCc1ccccc1NC(=O)CN1CCC(NC(=O)COC)CC1,9.0%,-6.9,-1.8,0.98,1.09,11.6
Cc1ccc(NC(=O)N(CCCN2CCOCC2)Cc2cc3cc4c(cc3[nH]c2=O)OCO4)cc1,21.0%,-14.0,0.6,1.09,2.93*,19.5
COCc1cc(C)nc(N)c1C#N,1.0%,-24.1,-5.5,1.07,1.97,-36.8
CC(C)CNC(=O)c1cc(-c2ccco2)on1,3.0%,-13.9,-5.2,1,1.12,7.1
COC(=O)Nc1c(C(=O)OC)cc(OC)c(OC)c1OC,7.0%,0.4,-1.9,1.04,1.21,-0.2
COc1ccc(C2C(C(=O)Nc3ccccc3)=C(C)Nc3nc(CCCO)nn32)cc1 (configuration not stated),8.0%,21.4,-1.9,1,1.05,5.3
